Reference: PubChem BioAssay (Tox21)
Inconclusive results are not listed. The source made the active and inactive calls. Unless noted, calls come from the whole dose curve; as a rule, active = well fitted curve in the direction sought with a large enough effect in the repeat runs; inconclusive = weak or mixed curves; inactive = no such curve, though single readings can be large; an effect the other way counts as inactive or inconclusive.

Tests used:
[1] = qHTS assay to identify small molecule agonists of the RXR signaling pathway - cell viability counter screen (AID 1159529); note: series mostly up to about 77 µM; nearly all actives have a fitted effect of over 50% in size
Method in brief: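 Compounds dissolved in DMSO were pinned onto HEK 293T cells carrying a beta-lactamase reporter under RXR-alpha control and incubated 16 hr. Cytotoxicity was then quantified by CellTiter-Glo luminescence.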

[2] = qHTS assay to identify small molecule antagonists of the retinoid acid receptor (RAR) signaling pathway - cell viability counter screen (AID 1159551); note: nearly all actives have a fitted effect of over 35% in size
Method in brief: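 C3RL4 cells were seeded overnight at 37 C, then treated with compounds plus 1 uM (final) retinol for 6 h at 37 C. Viability was read as ATP by CellTiter-Glo luminescence after 30 min at room temperature.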

[3] = qHTS assay to identify small molecule antagonists of the retinoic acid receptor (RAR) signaling pathway (AID 1159552; note: nearly all actives have a fitted effect of over 50% in size)
Method in brief: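 Test chemicals and DMSO controls were pin-transferred onto C3RL4 cells a day after seeding; retinol (1 uM final) followed at once. Luminescent reporter output was quantified after 6 hr of co-incubation and 30 min with detection reagent.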

[4] = qHTS assay to identify small molecule agonists of the retinoic acid receptor (RAR) signaling pathway (AID 1159553)
Method in brief: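 C3RL4 cells carrying a RARE luciferase reporter were plated overnight at 37 C, then exposed to compounds in DMSO for 6 hr at 37 C and 5% CO2. Luminescence was read 30 min after luciferase reagent addition at room temperature.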

[5] = qHTS assay to identify small molecule antagonists of the estrogen related receptor (ERR) signaling pathway from Tox21 library - cell viability counter screen (AID 1224834); note: nearly all actives have a fitted effect of over 30% in size; note: potency is the fitted concentration of half-maximal effect
Method in brief: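 ERR reporter cells were plated 6 h before compound addition, then exposed to test compounds in DMSO for 17.5 h at 37 C. Viability was read as CellTiter-Fluor fluorescence after a 30-minute incubation at 37 C.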

[6] = molecular target: Luciferin 4-monooxygenase (Photinus pyralis) (UniProt P08659); experiment: qHTS assay to identify small molecule inhibitors of firefly luciferase (AID 1224835); note: series mostly up to about 120 µM; nearly all actives have a fitted effect of over 25% in size
Method in brief: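 Biochemical qHTS: compounds run as interplate titrations against purified firefly enzyme, with D-luciferin and ATP each at its KM concentration. Light output recorded by CCD imaging.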

[7] = qHTS assay to identify small molecule agonists of the constitutive androstane receptor (CAR) signaling pathway - cell viability counter screen (AID 1224836); note: series mostly up to about 92 µM; nearly all actives have a fitted effect of over 45% in size
Method in brief: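 23 h treatment, 37 C, 5% CO2. Cell line: HepG2 stably expressing hCAR with a CYP2B6-2.2kb construct. Co-treatment: PK11195, 0.75 uM final. Read-out: CellTiter-Fluor fluorescence intensity.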

[8] = qHTS assay to identify small molecule antagonists of the constitutive androstane receptor (CAR) signaling pathway - cell viability counter screen (AID 1224837); note: nearly all actives have a fitted effect of over 45% in size; note: potency is the fitted concentration of half-maximal effect
Method in brief: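 HepG2 cells stably expressing hCAR and a CYP2B6-2.2kb reporter were plated and pre-incubated 4 hr at 37 C/5% CO2, then given compounds at 15 concentrations plus 50 nM CITCO (final). After 23 hr, viability was read by CellTiter-Fluor fluorescence.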

[9] = molecular target: Nuclear receptor subfamily 1 group I member 3 (Homo sapiens) (UniProt Q14994); experiment: qHTS assay to identify small molecule antagonists of the constitutive androstane receptor (CAR) signaling pathway (AID 1224838); note: nearly all actives have a fitted effect of over 40% in size
Method in brief: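 HepG2 cells stably co-transfected with hCAR and a CYP2B6-2.2kb luciferase reporter were seeded 4 h before compound addition at 15 concentrations. Cells were stimulated with 50 nM CITCO (final) for 24 h at 37 C; luciferase luminescence was then read.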

[10] = molecular target: Nuclear receptor subfamily 1 group I member 3 (Homo sapiens) (UniProt Q14994); experiment: qHTS assay to identify small molecule agonists of the constitutive androstane receptor (CAR) signaling pathway (AID 1224839);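 note: HepG2 cells stably carrying human CAR and a CYP2B6 luciferase reporter; series mostly up to about 92 µM; nearly all actives have a fitted effect of over 15% in size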
Method in brief: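 Compounds tested at 15 concentrations on HepG2 cells stably harbouring hCAR and CYP2B6-2.2kb reporter constructs, co-treated with PK11195 (0.75 uM final), 24 h at 37 C; luminescent reporter signal quantified.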

[11] = qHTS assay to identify small molecule antagonists of the estrogen related receptor signaling pathway with the pleiotropic PPARgamma coactivator (PGC) from Tox21 10K library - cell viability counter screen (AID 1224840; active = well fitted cell-killing curve with a large enough effect in the repeat runs, not every such curve was filed as active; note: nearly all actives have a fitted effect of over 40% in size)
Method in brief: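 PGC/ERR cells were seeded at 2,000 cells/well and left 6 hours at 37 C/5% CO2 before pin-tool addition of compounds in DMSO. After 17.5 hours at 37 C, CellTiter-Fluor was added and fluorescence read 30 minutes later.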

[12] = molecular target: Thyrotropin receptor (Homo sapiens) (UniProt P16473); experiment: qHTS assay to identify small molecule agonists of the thyroid stimulating hormone receptor (TSHR) signaling pathway (AID 1224843; calls by dose curve; note: nearly all actives have a fitted effect of over 45% in size)
Method in brief: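 Steps: seed 800 TSHR-HEK293 cells per well; add test compound and hold 30 min at ambient temperature; dispense cAMP-d2 then anti-cAMP cryptate; incubate 1 h at ambient; measure fluorescence intensity.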

[13] = qHTS assay to identify small molecule antagonists of the estrogen related receptor signaling pathway with the pleiotropic PPARgamma coactivator (PGC) from Tox21 10K library (AID 1224841; call rule not given here; note: actives are mostly falling curves and most rising ones were filed inactive; nearly all actives have a fitted effect of over 50% in size; note: potency is the fitted concentration of half-maximal effect)
Method in brief: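 PGC/ERR reporter cells were seeded at 2,000 cells/well and held 6 hours at 37 C/5% CO2 before pin-tool addition of compounds in DMSO. After 18 hours at 37 C, One-Glo was added and luminescence read after 30 minutes at room temperature.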

[14] = qHTS assay to identify small molecule agonists of the estrogen related receptor signaling pathway with the pleiotropic PPARgamma coactivator (PGC) from Tox21 10K library (AID 1224842); note: nearly all actives have a fitted effect of over 15% in size
Method in brief: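 PGC/ERR reporter cell line, 2,000 cells per well, incubated 6 h at 37 C before 23 nL compound in DMSO was added. After 18 h at 37 C, One-Glo luminescence read following 30 min at room temperature.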

[15] = qHTS assay to identify small molecule antagonists of the estrogen related receptor (ERR) signaling pathway - cell viability counter screen (AID 1224818);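 note: series mostly up to about 46 µM; viability measured after 17.5 h of compound exposure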
Method in brief: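 ERR reporter cells plated 6 h at 37 C/5% CO2, then compounds in DMSO pin-transferred and incubated 17.5 h at 37 C. Viability read as CellTiter-Fluor fluorescence after 30 min at 37 C.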

[16] = qHTS assay to identify small molecule antagonists of the estrogen related receptor (ERR) signaling pathway (AID 1224819;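 note: luminescence from an ERR-driven luciferase reporter measured with One-Glo reagent; series mostly up to about 46 µM; nearly all actives have a fitted effect of over 50% in size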)
Method in brief: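 ERR reporter cells were plated at 2,000 cells/well and left 6 h at 37 C/5% CO2 before pin-tool transfer of compounds in DMSO. After 18 h at 37 C, One-Glo was added and luminescence was read 30 min later at room temperature.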

[17] = qHTS assay to identify small molecule agonists of the estrogen related receptor (ERR) signaling pathway (AID 1224820)
Method in brief: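 Quantitative HTS of the LOPAC library used NTP ERR reporter cells treated 18 h at 37 C. Signal is luminescence after One-Glo addition and a 30 min room-temperature incubation.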

[18] = qHTS assay to identify small molecule antagonists of the estrogen related receptor signaling pathway with the pleiotropic PPARgamma coactivator (PGC) cell viability counter screen (AID 1224822; note: series mostly up to about 46 µM)
Method in brief: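 PGC/ERR cells were seeded at 2,000 cells/well, rested 6 h at 37 C/5% CO2, then given compounds in DMSO by pin tool and incubated 17.5 h at 37 C. Viability came from CellTiter-Fluor fluorescence after 30 min.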

Measured: Potency

Chain of Luciferin 4-monooxygenase (Photinus pyralis) (P08659 whole entry, looked up): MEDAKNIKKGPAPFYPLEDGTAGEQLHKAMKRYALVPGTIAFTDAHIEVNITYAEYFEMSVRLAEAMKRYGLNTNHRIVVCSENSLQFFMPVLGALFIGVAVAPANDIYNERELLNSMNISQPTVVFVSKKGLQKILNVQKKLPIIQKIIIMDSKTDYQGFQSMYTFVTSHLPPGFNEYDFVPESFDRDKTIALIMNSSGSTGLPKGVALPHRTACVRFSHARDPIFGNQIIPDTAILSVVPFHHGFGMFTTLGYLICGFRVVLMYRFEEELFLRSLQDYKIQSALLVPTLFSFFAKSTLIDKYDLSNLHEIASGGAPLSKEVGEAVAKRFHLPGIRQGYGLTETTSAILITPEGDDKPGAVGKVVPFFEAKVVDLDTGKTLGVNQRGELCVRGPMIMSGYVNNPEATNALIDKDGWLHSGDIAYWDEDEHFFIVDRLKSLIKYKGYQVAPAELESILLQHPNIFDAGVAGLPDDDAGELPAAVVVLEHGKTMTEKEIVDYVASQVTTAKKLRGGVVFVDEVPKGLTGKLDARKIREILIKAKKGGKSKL
Chain of Thyrotropin receptor (Homo sapiens) (P16473 whole entry, looked up): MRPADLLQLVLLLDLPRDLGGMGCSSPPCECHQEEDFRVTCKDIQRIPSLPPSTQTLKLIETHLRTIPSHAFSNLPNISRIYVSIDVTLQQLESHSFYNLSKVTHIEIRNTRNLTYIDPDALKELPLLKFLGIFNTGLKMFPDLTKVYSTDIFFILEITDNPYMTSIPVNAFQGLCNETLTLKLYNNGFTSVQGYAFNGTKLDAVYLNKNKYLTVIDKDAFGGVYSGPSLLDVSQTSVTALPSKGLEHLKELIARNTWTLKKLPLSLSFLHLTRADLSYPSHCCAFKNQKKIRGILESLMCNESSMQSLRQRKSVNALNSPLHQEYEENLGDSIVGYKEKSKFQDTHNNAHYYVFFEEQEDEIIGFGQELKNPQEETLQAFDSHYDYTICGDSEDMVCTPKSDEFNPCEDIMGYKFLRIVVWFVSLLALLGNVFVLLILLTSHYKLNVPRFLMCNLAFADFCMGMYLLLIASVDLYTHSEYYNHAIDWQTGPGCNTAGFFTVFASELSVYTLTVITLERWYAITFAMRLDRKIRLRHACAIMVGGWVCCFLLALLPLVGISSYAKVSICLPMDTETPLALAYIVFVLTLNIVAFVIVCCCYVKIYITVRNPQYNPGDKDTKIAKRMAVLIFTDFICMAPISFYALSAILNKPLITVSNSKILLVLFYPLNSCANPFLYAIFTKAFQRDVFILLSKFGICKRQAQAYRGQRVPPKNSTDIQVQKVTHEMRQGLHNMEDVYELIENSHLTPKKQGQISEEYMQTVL
Chain of Nuclear receptor subfamily 1 group I member 3 (Homo sapiens) (Q14994 whole entry, looked up): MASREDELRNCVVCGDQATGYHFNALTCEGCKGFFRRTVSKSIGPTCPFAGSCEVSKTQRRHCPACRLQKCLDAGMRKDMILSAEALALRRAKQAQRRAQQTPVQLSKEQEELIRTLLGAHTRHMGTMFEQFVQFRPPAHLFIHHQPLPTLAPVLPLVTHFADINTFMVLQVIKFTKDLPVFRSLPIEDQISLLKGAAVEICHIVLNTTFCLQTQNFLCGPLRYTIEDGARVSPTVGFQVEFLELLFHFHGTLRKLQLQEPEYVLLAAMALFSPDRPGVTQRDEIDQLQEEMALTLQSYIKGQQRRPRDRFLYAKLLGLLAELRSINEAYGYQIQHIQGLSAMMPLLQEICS

CCc1cnc(C2=NC(C)(C(C)C)C(=O)N2)c(C(=O)O)c1 (centres undefined)
not listed: [13] | [14] | [15] | [16] | [17] | [18]
inactive: all other assays above

C[N+](C)(C)CC1CO1 (centres undefined)
inactive: [1] | [2] | [3] | [4] | [5] | [7] | [8] | [12]

CN(C)C(=O)Nc1cccc(OC(=O)NC(C)(C)C)c1
not listed: [9] | [10] | [11] | [15] | [16] | [17] | [18]
inactive: all other assays above

FC(F)OC(F)(F)C(F)Cl (centres undefined)
not listed: [10] | [13] | [14] | [15] | [16] | [17] | [18]
inactive: all other assays above

COc1cc(C[C@@H](C)N)c(OC)cc1Br
active: [13] 31.5 µM
not listed: [9] | [10] | [12] | [15] | [16] | [17] | [18]
inactive: all other assays above

CCSCc1ccccc1OC(=O)NC
inactive: [1] | [2] | [3] | [4] | [5] | [7] | [8] | [9] | [11]

CCOP(=S)(OCC)Oc1ccc(S(C)=O)cc1 (centres undefined)
not listed: [15] | [16] | [17] | [18]
inactive: all other assays above

CN1C(=O)CN=C(c2ccccc2)c2cc([N+](=O)[O-])ccc21
not listed: [11] | [13] | [14] | [15] | [16] | [17] | [18]
inactive: all other assays above

C=CC(=O)NC(C)(C)CC(C)=O
inactive: [1] | [2] | [3] | [4] | [5] | [6] | [7] | [8] | [9] | [11]

CCOP(=O)(SC(C)CC)N1CCSC1=O (centres undefined)
inactive: [1] | [2] | [3] | [4] | [5] | [7] | [8] | [10] | [11] | [12]

Cc1cccc(C)c1NC1=NCCCS1
not listed: [6] | [9] | [10] | [13] | [14]
inactive: all other assays above

O=C(O)c1cc(Cl)ccc1Cl
inactive: [1] | [2] | [3] | [4] | [5] | [6] | [7] | [8] | [11]

O=S(=O)(Cl)Cl
not listed: [13] | [14] | [15] | [16] | [17] | [18]
inactive: all other assays above

CC(Cl)C(=O)O (centres undefined)
inactive: [1] | [2] | [3] | [4] | [5] | [7] | [8] | [9] | [11] | [12]

CCCCCl
not listed: [6] | [9] | [10] | [15] | [16] | [17] | [18]
inactive: all other assays above

O=S(=O)(c1ccccc1)c1ccccc1
not listed: [12] | [15] | [16] | [17] | [18]
inactive: all other assays above

CCN(C(C)=O)c1cccc(-c2ccnc3c(C#N)cnn23)c1
inactive: [1] | [2] | [3] | [4] | [5] | [6] | [7] | [8] | [11] | [12]

CCOC(=O)NC(O)C(Cl)(Cl)Cl (centres undefined)
not listed: [9] | [13] | [14] | [15] | [16] | [17] | [18]
inactive: all other assays above

Cc1nc2ccccc2c(=O)n1-c1ccccc1Cl
inactive: [1] | [2] | [3] | [6] | [9] | [13] | [14]
active: [5] 21.2 µM | [8] 16.9 µM

O=C(O)C(Cl)(Cl)Br
not listed: [4] | [13] | [14] | [15] | [16] | [17] | [18]
inactive: all other assays above

CCCCOC(=O)CCC(=O)OCCCC
not listed: [4] | [15] | [16] | [17] | [18]
inactive: all other assays above
